Mac1 fbg inh – CD11b/CD18-fibrinogen binding inhibition; P05107+P11215; K562 CD11b/CD18 adhesion to fibrinogen, ATPlite luminescence; Mn2+ added to activate the integrin; inhibition, % at 10 µM; 93,000 tested, 0.54% active; AID 1497;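 active = primary inhibition of 50% or more at 10 µM, then 40% or more on retest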
ERa SRC1 inh – ER-alpha (human) coactivator binding inhibition. P03372. TR-FRET ER-alpha LBD / SRC-1 peptide, estradiol-bound. inhibition, % at 25.6 µM. 86,000 tested, 1.7% active. AID 629; in the data active = inhibition above about 50%;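 also: 0% = receptor plus peptide control and 100% = peptide only without receptor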
Target sequence (P03372 whole entry, looked up, the tested form may be a part): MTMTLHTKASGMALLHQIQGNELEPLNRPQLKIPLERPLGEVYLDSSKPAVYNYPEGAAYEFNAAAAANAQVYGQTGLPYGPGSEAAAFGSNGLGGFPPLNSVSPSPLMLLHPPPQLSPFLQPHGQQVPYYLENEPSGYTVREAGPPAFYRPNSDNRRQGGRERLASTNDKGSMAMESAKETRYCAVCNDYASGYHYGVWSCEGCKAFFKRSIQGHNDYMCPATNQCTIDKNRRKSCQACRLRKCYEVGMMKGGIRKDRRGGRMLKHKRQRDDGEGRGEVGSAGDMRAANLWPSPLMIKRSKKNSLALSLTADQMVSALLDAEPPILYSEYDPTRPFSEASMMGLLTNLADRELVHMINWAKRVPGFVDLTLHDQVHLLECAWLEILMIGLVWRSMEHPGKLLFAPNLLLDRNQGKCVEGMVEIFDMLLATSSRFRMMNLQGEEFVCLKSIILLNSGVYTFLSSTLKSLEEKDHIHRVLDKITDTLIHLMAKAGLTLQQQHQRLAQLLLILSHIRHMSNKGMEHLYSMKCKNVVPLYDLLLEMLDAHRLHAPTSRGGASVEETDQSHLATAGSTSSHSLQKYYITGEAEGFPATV
Mac1 fbg enh – enhancers of human CD11b/CD18 binding to fibrinogen. 93,000 tested, 0.07% active. P05107+P11215. activation, % at 10 µM. K562 CD11b/CD18 adhesion to fibrinogen, ATPlite luminescence;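 active = 10 µM primary screen giving 50% or more activity, confirmed by 40% or more on retest at that dose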
ERb SRC1 inh – ER-beta (human) coactivator binding inhibition; Q92731; TR-FRET ER-beta LBD / SRC1-Cy5 peptide binding; receptor agonist-loaded with 1 µM estradiol; inhibition, % at 25.6 µM; 86,000 tested, 1.3% active;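 active = compounds whose percent inhibition of the receptor-coactivator binding signal exceeds about 50% in the single-dose screen, limit read from the data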;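 also: 0% = receptor plus peptide wells without compound and 100% = peptide-only wells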
ERa coact pot – enhances coactivator binding to human estrogen receptor alpha; TR-FRET ERalpha-LBD/SRC-Cy5 coactivator binding, 2 h; 100 = basal binding, no effect; coactivator binding (% of control), % at 25.6 µM; 86,000 tested, 1.3% active; in the data active = activity above about 200%;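 also: binding measured in presence of low estradiol as agonist stimulus; 0% = peptide alone without receptor and 100% = receptor with peptide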
* = called active by the depositor; / = no result given; [ ] = dose if it differs, or a comment. A selection: hits, their analogues and other compounds. The true share with any hit is near 3.1%.

SMILES	Mac1 fbg inh	ERa SRC1 inh	Mac1 fbg enh	ERb SRC1 inh	ERa coact pot
CCOC(=O)COn1c(=O)c(=O)n(OC)c2ccccc21	20	14	0	18	101
O=C(CSc1nc2ccc([N+](=O)[O-])cc2[nH]1)NC1CCCCCC1	102*	/	-9	/	/
O=C(CSc1ncnc2sc3c(c12)CCCC3)N1CCC(c2noc3ccc(F)cc23)CC1	/	29	/	66*[fluorescence artefact?]	355*[fluorescence artefact?]
Cc1ccc(C)c(SCC(=O)NCc2ccco2)c1	/	-5	/	-3	85
CCc1cccc(CC)c1NC(=O)CSc1nc2ccc(N3C(=O)C4C(C3=O)[C@H]3C=C[C@@H]4C3)cc2s1 (some centres undefined)	14	/	9	/	/
CC1CCN(S(=O)(=O)c2ccc(NC(=O)Cc3cccs3)cc2)CC1	3	74*	0	62*	57
CC(C)CC(=O)Nc1ccc2oc(-c3ccncc3)nc2c1	-7	41	0	13	105
O=C1C2CC=CCC2C(=O)N1c1n[nH]c(CCc2ccccc2)n1 (centres undefined)	-6	5	-5	5	98
Cc1ccc(-n2c(N)c(-c3nc4ccccc4n3C)sc2=S)cc1	/	-5	/	-4	81
O=[N+]([O-])c1cc(Br)c(O)c(/C=N/Nc2nnnn2-c2cccc3ccccc23)c1	88*	/	-8	/	/
CCn1c(=NC(=O)c2ccc(S(=O)(=O)N3CCOCC3)cc2)sc2cccc(OC)c21	/	30	/	40	261*[fluorescence artefact?]
CCOC(=O)Nc1cc(C)ccc1OC	2	-2	2	10	115
Cc1ccc(-n2c(SCC(=O)N3CCCC3)nc3c(c2=O)SCC3)cc1	-16	3	2	-8	107
CCOC(=O)C(C(C)=O)c1c(Br)c(O)c(O)c2c(C(=O)c3ccc(C)cc3)coc12 (centres undefined)	4	43	19	72*[fluorescence artefact?]	54
O=C(CNC(=O)c1ccco1)OCc1ccc(Cl)cc1	-24	1	2	60*	133
Cc1cccc(-n2nnnc2SCC(=O)c2cc(C)n(Cc3ccco3)c2C)c1	-5	89*[fluorescence artefact?]	5	47	49
Cc1nnc(N/N=C/c2ccc(O)c([N+](=O)[O-])c2)[nH]c1=O	-2	/	4	/	/
O=C(C[n+]1cc2ccccc2c2ccccc21)c1ccccc1	-5	/	-3	/	/
O=C(c1cccc(F)c1)N1CCN(C(=O)c2cc3ncc(Br)cn3n2)CC1	-3	55*	1	59*	66
COc1cc2[nH]c3c(N4CCN(c5ccccn5)CC4)ncnc3c2cc1OC	-4	-1	0	6	676*[fluorescence artefact?]
CCOC(=O)c1cc2c(c(CSc3nc4ccccc4c(=O)n3Cc3ccco3)c1)OCOC2	-20	9	82	37	337*
Cc1ccccc1C(=O)N[C@H](C(=O)OCC(=O)c1ccc[nH]1)C(C)C	6	/	3	/	/
CC(C)c1ccc(/C=c2\sc3nc(-c4ccncc4)nn3c2=O)cc1	1	/	-6	/	/
Cc1ccc(OCCCCn2cnc3ccccc32)c(C)c1	86*	-4	-9	0	91
Nc1ccc2nc(-c3ccc(N)c(Cl)c3)[nH]c2c1	/	92*[fluorescence artefact?]	/	54*[fluorescence artefact?]	27
SMILES	Mac1 fbg inh	ERa SRC1 inh	Mac1 fbg enh	ERb SRC1 inh	ERa coact pot
Nc1nc(Nc2cccc3ccccc23)nc(C2CCCC2=O)n1 (centres undefined)	-33	37	8	36	261*[fluorescence artefact?]
COc1ccc(CC(=O)Nc2ccc3c(c2)CCC3)cc1OC	65*	/	-6	/	/
C[C@]12CC[C@@H]3c4ccc(O)cc4C(=O)C[C@H]3[C@@H]1CC[C@@H]2O	/	3	/	1	705*
Cc1ccc(-c2nn(C)c(=O)c3ccccc23)cc1CNC(=O)Cn1nc(-c2ccccc2)c2ccccc2c1=O	-13	68*[fluorescence artefact?]	133*	48	89
O=C(Nc1ccccc1)Nc1nccs1	/	2	/	-2	101
CC(C)NC(=O)c1ccc2c(=O)n(Cc3ccco3)c(=S)[nH]c2c1	/	0	/	-2	115
O=C(Nc1ccc(F)cc1F)c1noc2c1CCC2	-13	86*[fluorescence artefact?]	8	91*[fluorescence artefact?]	38
CCc1ccc(NC(=O)CSc2nc3cc(C(=O)OC)ccc3c(=O)n2CC2CCCO2)cc1 (centres undefined)	-13	12	-7	10	100
